Measurements published in PubChem BioAssay AID1650 (Southern Research Specialized Biocontainment Screening …, 2009).
Entries with a potency or affinity are not part of this list. Activity calls are given as the source filed them. The rule behind the calls is not given here.

Assay: mammalian cell viability reduction – secondary assay, cytotoxicity control for West Nile virus antiviral project, dose response (AID 1650)
Conditions: Mammalian host cell viability, cytotoxicity counter-screen; series mostly up to 10 µM

| SMILES | outcome |
| --- | --- |
| O=C(CCN1C(=O)/C(=C/c2ccccc2Cl)SC1=S)NCCc1ccc(O)cc1 | inactive |
| O=C(CN1C(=O)/C(=C\c2cccc(Cl)c2)Sc2ccccc21)NCCCN1CCOCC1 | inactive |
| Cc1oc(-c2ccccc2Cl)[n+]([O-])c1C | inactive |
| CCOC(=O)N1CCC2(CC1)C(C#N)=C(N)OC1=C2C(=O)CCC1 | inactive |
| Cc1ccc(CN(Cc2cc3cccc(C)c3[nH]c2=O)C(=S)NCCCN(C)C)cc1 | inactive |
| O=C(Nc1cccc(-c2cccc(Cl)c2)c1)C1CCN(CC2CCOC2)CC1 (stereo not given) | inactive |
| c1ccc(-c2ccc(-c3[nH]ncc3CN3CCC(N4CCSCC4)CC3)cc2)cc1 | inactive |
| O=C1Nc2cc(C(=O)NCCCN3CCOCC3)ccc2S/C1=C/c1cccc(Cl)c1 | inactive |
| O=C(Nc1cccnc1Cl)c1cc(-c2ccc(Cl)cc2)on1 | inactive |
| Cc1ccc(COc2cccc(/C=N/NC(=O)c3nnn(-c4nonc4N)c3C)c2)cc1 | inactive |
| C[C@H]1[C@H](C)CC[C@]2(C(=O)O)CC[C@]3(C)C(=CC[C@@H]4[C@@]5(C)C[C@@H](O)[C@H](O)C(C)(C)[C@@H]5CC[C@]43C)[C@H]12 | inactive |
| CC1CN(C(=O)CCC(=O)NCCCN2CCC(Cc3ccccc3)CC2)c2cc(Cl)ccc2O1 (stereo not given) | inactive |
| CCn1cc(C(=O)NCc2ccc3c(c2)OCO3)c(=O)c2cc(F)c(N3CCN(C(=O)c4ccco4)CC3)cc21 | inactive |
| CN1CCN(Cc2nc3ccccc3c(=O)n2Cc2nc(-c3ccccc3F)cs2)CC1 | inactive |
| O=C(Nc1ccc(F)cc1F)c1cc2ccccc2oc1=O | inactive |
| CCc1ccc(C(=O)Cn2ncc(Cl)c(Cl)c2=O)cc1 | inactive |
| CCN1CCN(CCCNC(=O)c2cc3c(s2)-c2ccccc2OC3)CC1 | inactive |
| CC(CN1CCCC1)C(=O)NN (stereo not given) | inactive |
| Cn1c(N/N=C/c2c[nH]c3ccccc23)nc2ccccc21 | inactive |
| CN(Cc1ccccc1)c1nc(N)c([N+](=O)[O-])c(Nc2cccc(F)c2)n1 | inactive |

| SMILES | outcome |
| --- | --- |
| COc1ccc(C2c3[nH]c4ccccc4c3CCN2C(=O)c2cc3ncccn3n2)c(F)c1 (stereo not given) | inactive |
| Cc1cccc(C)c1Nc1nc2ccccc2o1 | inactive |
| Cc1ccc(-c2cc(C(=O)NCCCN3CCCC3)c3ccccc3n2)cc1C | inactive |
| CCN(CC)CCNc1ncnc2c1sc1nc(N3CCCC3)c3c(c12)CC(C)(C)OC3 | inactive |
| Cc1cccc(CN2CCC(CNC(=O)CSc3cc(=O)n(C)c4cc(Cl)ccc34)CC2)c1 | inactive |
| CCN(CC)CCCNc1nc(-c2ccccc2)nc2ccccc12 | inactive |
| CC(C)(C)n1nnnc1C(c1ccccc1)N1CCc2ccccc2C1 (stereo not given) | inactive |
| CCN(CC)CCNC(=O)C1CCN(S(=O)(=O)c2c(C)noc2/C=C/c2ccccc2F)CC1 | inactive |
| CC/C(=C(\c1ccc(O)cc1)c1ccc(OCCN(C)C)cc1)c1ccccc1 | inactive |
| COc1ccc(OCc2cccc(C(=O)Nc3ccc(CN4CCCCC4)cc3)c2)cc1 | inactive |
| Cc1onc(-c2ccccc2Cl)c1C(=O)O/N=C(\N)c1ccc([N+](=O)[O-])o1 | inactive |
| N#Cc1cc(-c2ccc(Cl)cc2)cnc1Sc1ccc(F)cc1 | inactive |
| O=C(CNc1cccc2ccccc12)N/N=C/c1ccc([N+](=O)[O-])o1 | inactive |
| CCOC(=O)C1(Cc2cccc(OC)c2)CCCN(C(=O)c2ccccc2C)C1 (stereo not given) | inactive |
| O=C(Nc1ccc2nc3n(c(=O)c2c1)CCCC3)c1cc([N+](=O)[O-])ccc1F | inactive |
| CCCC1(c2ccccc2)NC(=O)N(CC(=O)Nc2sc(-c3ccccc3)cc2C(=O)OCC)C1=O (stereo not given) | inactive |
| O=C1OC(N2CCN(Cc3ccccc3)CC2)c2ccccc21 (stereo not given) | inactive |
| Cc1ccc(Cl)cc1N1CCN(CC(=O)Nc2ccc(CN3CCCCC3)cc2)CC1 | inactive |
| CCN(CC)S(=O)(=O)c1ccc(NC(=O)Cn2cnc3ccccc3c2=O)cc1 | inactive |
| CC(/C=N/Nc1nc(N2CCCCC2)nc(N2CCCCC2)n1)=C\c1ccccc1 | inactive |
